In ChEMBL document CHEMBL1157539, “Thousands of chemical starting points for antimalarial lead identification” (Nature, 2010) one finds Inhibition data, which are given here for 36 compounds.

Broadly, the Inhibition is the change of the read-out against control, counted positive when it falls.

The assay concerns Plasmodium falciparum. Put plainly: GSK_TCMDC: Inhibition of Plasmodium falciparum 3D7 in whole red blood cells, using parasite LDH activity as an index of growth. Test compounds present at 2uM. It counts as functional.
As for `Cl.O=C(Nc1ccccc1Br)N[C@@H]1CCN(c2ccnc3ccccc23)C1`, the Inhibition came to 91%. With `CC(C)(C)N1CCC(N(Cc2ccc(-c3ccc(C(F)(F)F)cc3)cc2)C(=O)Cn2c(CCc3cccc(F)c3F)nc(=O)c3cccnc32)CC1.O=C(O)C(O)C(O)C(=O)O`, the Inhibition was found to be 100%. On to `O=C(c1ccc([N+](=O)[O-])o1)N1CCC(Cc2ccc(C(F)(F)F)cc2)CC1`, for which the Inhibition was 100%. `CN1CCN(c2ccnc3cc4c(cc23)N(Cc2ccccc2)CC4)CC1` came in with an Inhibition of 94%. To `O=C(/C=C/c1ccc(Cl)c(Cl)c1)NCCCCCN1CCC(NC(=O)Nc2ccc(Oc3ccccc3)cc2)C1` (stereo unspecified) belongs 99%; to `O=C(NCc1ccc(C(=O)NCc2cccc3ccccc23)cc1)c1ccc(O)c(-c2ccc(Cl)c(Cl)c2)c1`, 100%; to `COc1ccc(Nc2cc(C)c3cc(NC(=O)c4ccncc4)ccc3n2)cc1`, 98%. The value for `COc1ccc(S(=O)(=O)Nc2ccc(C(=O)NCc3ccc(C(F)(F)F)cc3)cc2)cc1N1CCN(CC2CC2)CC1.O=C(O)C(F)(F)F` was 95%; that for `Br.C=CCc1cccc(OC)c1OCCCON1C(=N)N=C(N)NC1(C)C` was 94%; that for `Cc1ccnc(NC(c2cccc(Cl)c2Cl)c2ccc3cccnc3c2O)c1` (stereo unspecified) was 86%. Compound `Cl.NC1=NC(c2ccccc2)N(c2ccc(Cl)c(Cl)c2)C(N)=N1` (stereo unspecified) yielded an Inhibition of 94%. Turning to `CC(CCCCC(=O)Nc1ccc(CC(C)NCCc2cccc(Cl)c2)cc1)NCCc1cccc(Cl)c1` (stereo unspecified), the Inhibition is 91%.

`O=C(NC1CCCCC1)N(Cc1ccc(-c2cccc(CNCc3ccc4c(c3)OCO4)c2)cc1)C1CCN(Cc2ccccc2)CC1.O=C(O)C(F)(F)F`: the Inhibition came to 100%. To `COc1cc(C(=O)NCCCN2CCN(c3cc(Cl)ccc3OC)CC2)ccc1-c1nc2cc(Cl)c(Cl)cc2[nH]1` belongs 100%; to `O=C(/C=C/c1ccccc1O)NCCCCCN1CCC(c2c[nH]c3ccccc23)CC1`, 95%; to `O=C(c1ccc(F)c(F)c1)N1CCOC(CCN2CCC(c3ccccc3)CC2)(c2ccc(Cl)c(Cl)c2)C1` (stereo unspecified), 89%. To `CCCC(C(=O)OCCN(CC)CC)(c1ccc(Cl)cc1)c1ccc(Cl)cc1.Cl` belongs 91%; to `Cc1ccc(Nc2nccc(Nc3ccc4c(c3)nc(Nc3cc(C(C)(C)C)on3)n4C)n2)cc1S(C)(=O)=O`, 100%.

`O=C(NCC1CCN(Cc2ccc3c(c2)OCCO3)C1)c1cc(-c2cccc(C(F)(F)F)c2)cs1.O=C(O)C(F)(F)F` (stereo unspecified) showed an Inhibition of 100%. The value for `Cc1cccc(N2CCN(C3CCC(NC(=O)c4cc5ccccc5[nH]4)CC3)CC2)c1C` (stereo unspecified) was 100%; that for `COc1cc(OC)cc(C(=O)Nc2cccc(-c3cn4ccc(C)cc4n3)c2)c1` was 86%. The value for `N#Cc1cc([N+](=O)[O-])ccc1-n1nc(C(N)=O)n(Cc2cccc(F)c2)c1=S` was 100%; that for `CC(=O)N1CCC(C(=O)Nc2ccc(-c3cccc(-c4nc5cccc(C)c5[nH]4)c3)cc2)CC1` was 84%; that for `CCCCCC(NCCCC)c1ccc(OCCOc2ccc(C(CCCCC)NCCCC)cc2)cc1.Cl` (stereo unspecified) was 88%. Compound `CCC[C@@H]([C@@H](CC1CCCCC1)C(=O)N[C@H](C(=O)Nc1ccccn1)[C@H](C)CC)N(O)C=O` had an Inhibition of 96%. To `CC(Nc1cc(-c2ccccn2)nc(-c2ccccn2)n1)c1ccccc1` (stereo unspecified) belongs 85%; to `COc1ccc2c(c1C1CCN(CCCCNC(=O)c3ccc(-c4ccc(Cl)cn4)cc3)CC1)CCCC2`, 90%. Compound `CC(C)(C)c1ccc(CNC(=O)c2ccc(-c3nc4cc(C(C)(C)C)ccc4[nH]3)cc2)cc1` yielded an Inhibition of 96%. As for `Cc1ccc(NC(=O)c2ccc(Cl)c(Cl)c2)cc1-c1ccc(C(=O)Nc2ccncc2)cc1`, the Inhibition was 99%.

As for `Cc1cccc2nc(-c3cccc(-c4cccc(NC(=O)c5c[nH]cn5)c4)c3)[nH]c12`, the Inhibition is 100%. `Cc1nnc(-c2ccc3ccccc3c2)c2cn(-c3cccc([N+](=O)[O-])c3)nc12` displayed an Inhibition of 91%. Regarding `Cl.N#Cc1cccc(/C=C/C(=O)NC2CCC(CCN3CCc4ccc(-c5cnccn5)cc4CC3)CC2)c1` (stereo unspecified), the Inhibition is reported as 93%. `O=C1c2cc(I)ccc2SC1c1ccccc1` (stereo unspecified) registered an Inhibition of 96%. The value for `CC(=O)N1CCN(c2ccc(NC(=O)c3oc(-c4ccccc4)nc3C(F)(F)F)cn2)CC1` was 92%; that for `Cc1ccc(NC(=O)c2ccc(N3CCN(c4ccncc4)CC3)cn2)cc1F.O=C(O)C(F)(F)F` was 98%; that for `CN(C)c1ccc(CN2CCC(CNC(=O)c3cc(-c4cccc(F)c4)cs3)C2)cc1.O=C(O)C(F)(F)F` (stereo unspecified) was 96%.
